Laboratory results taken from PubChem BioAssay AID1159580 (chemical genetic matrix, 2015).
The campaign covered roughly 5,500 compounds. About 2,000 (36%) were called active. Not shown: some 18% with an inconclusive outcome. Rule as the data show it: active = normalized growth mostly below about 0.91 (no sharp cut-off); inconclusive = no clear call, values can overlap the other calls; inactive = mostly above about 0.92. The list shows a part of the results.

Experiment: chemical genetic growth profiling, strain panel (AID 1159580);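 also: tested at 20 µM; growth read once vehicle control cultures reached saturation at 30 °C; 1 = growth at the plate median or of vehicle wells; lower values mean less growth of the strain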
Settings: S. cerevisiae deletion strains, growth OD

Measured: normalized growth

Cc1c(O)c(C(=O)CC(C)C)c2oc3c(C(=O)CC(C)C)c(O)c(C)c(O)c3c2c1O
inactive: locus YAL013W, strain DEP1, active compounds read low 1.01 | locus YBR021W, strain FUR4, active compounds read low 0.943 | locus YBR229C, strain ROT2, active compounds read low 0.993 | locus YCL029C, strain bik1, active compounds read low 1.01 | locus YDL035C, strain GPR1, active compounds read low 0.994 | locus YDL074C, strain BRE1, active compounds read low 0.978 | locus YDL101C, strain DUN1, active compounds read low 1 | locus YDL134C, strain PPH21, active compounds read low 0.991 | locus YDL185W, strain tfp1, active compounds read low 1 | locus YDL192W, strain arf1, active compounds read low 0.987 | locus YDR101C, strain arx1, active compounds read low 0.972 | locus YDR150W, strain NUM1, active compounds read low 1.01 | locus YDR162C, strain NBP2, active compounds read low 1 | locus YDR318W, strain mcm21, active compounds read low 0.997 | locus YDR388W, active compounds read low 0.985 | locus YDR502C, strain sam2, active compounds read low 0.978 | locus YEL061C, strain CIN8, active compounds read low 1.01 | locus YER110C, active compounds read low 0.995 | locus YER155C, strain BEM2, active compounds read low 0.995 | locus YER167W, strain BCK2, active compounds read low 0.996 | locus YGL078C, strain dbp3, active compounds read low 0.985 | locus YGL086W, strain mad1, active compounds read low 0.989 | locus YGL248W, strain PDE1, active compounds read low 0.994 | locus YGR135W, strain pre9, active compounds read low 0.996 | locus YGR252W, strain gcn5, active compounds read low 0.918 | locus YHR030C, strain SLT2, active compounds read low 1 | locus YHR079C, strain IRE1 (second series), active compounds read low 0.987 | locus YHR094C, strain hxt1, active compounds read low 0.986 | locus YHR129C, strain ARP1, active compounds read low 1 | locus YHR200W, strain rpn10, active compounds read low 0.983 | locus YIL066C, strain RNR3, active compounds read low 1 | locus YIL073C, strain SPO22, active compounds read low 0.983 | locus YIL125W, strain kgd1, active compounds read low 0.995 | locus YIR030C, strain dcg1, active compounds read low 0.993 | locus YJL095W, strain BCK1, active compounds read low 0.994 | locus YJL134W, strain LCB3, active compounds read low 1 | locus YJL168C, strain set2, active compounds read low 0.994 | locus YJL187C, strain SWE1 (second series), active compounds read low 1 | locus YJR043C, strain POL32, active compounds read low 0.958 | locus YKL009W, strain mrt4, active compounds read low 0.977 | locus YKL068W, active compounds read low 1 | locus YKL085W, strain MDH1 (second series), active compounds read low 1.01 | locus YKL085W, strain MDH1, active compounds read low 1.01 | locus YKL190W, strain CNB1, active compounds read low 1 | locus YKR001C, strain vps1, active compounds read low 0.935 | locus YLR039C, strain RIC1, active compounds read low 0.787 | locus YLR058C, strain SHM2, active compounds read low 1 | locus YLR102C, strain apc9, active compounds read low 0.982 | locus YLR262C, strain YPT6, active compounds read low 0.811 | locus YLR268W, strain sec22, active compounds read low 0.985 | locus YLR330W, strain CHS5, active compounds read low 1 | locus YLR342W, strain FKS1 (second series), active compounds read low 0.978 | locus YLR371W, strain rom2, active compounds read low 0.999 | locus YLR418C, strain cdc73, active compounds read low 0.92 | locus YML016C, strain PPZ1, active compounds read low 1.01 | locus YML032C, strain rad52, active compounds read low 0.999 | locus YML124C, strain tub3, active compounds read low 0.99 | locus YMR078C, strain ctf18, active compounds read low 1 | locus YMR223W, strain ubp8, active compounds read low 0.996 | locus YMR307W, strain GAS1, active compounds read low 0.827 | locus YNL067W, strain RPL9B, active compounds read low 1.01 | locus YNL233W, strain BNI4, active compounds read low 0.968 | locus YNL250W, strain rad50, active compounds read low 1.01 | locus YNL271C, strain bni1, active compounds read low 1 | locus YNL298W, strain CLA4, active compounds read low 1 | locus YNL307C, strain MCK1, active compounds read low 0.994 | locus YNR052C, strain pop2, active compounds read low 1.01 | locus YOL006C, strain TOP1, active compounds read low 0.977 | locus YOL012C, strain htz1 0.768 | locus YOL147C, strain pex11, active compounds read low 0.987 | locus YOR061W, strain CKA2, active compounds read low 1 | locus YOR069W, strain VPS5, active compounds read low 1.01 | locus YOR136W, strain idh2, active compounds read low 0.99 | locus YOR144C, strain elg1, active compounds read low 0.996 | locus YOR184W, strain ser1, active compounds read low 0.974 | locus YOR316C, strain cot1, active compounds read low 0.986 | locus YPL241C, strain CIN2, active compounds read low 1 | locus YPR119W, strain clb2, active compounds read low 0.989 | locus YPR141C, strain kar3, active compounds read low 0.991 | locus YPR163C, strain tif3, active compounds read low 0.99 | locus YPR167C, strain met16, active compounds read low 1 | strain wtn01, active compounds read low 0.975
